# Laboratory results: ChEMBL document CHEMBL4513146, “CO-ADD screening of Karazin Kharkiv National University (Ukraine) compounds”
# Results with a measured potency or affinity are listed apart.
# Test system: Staphylococcus aureus
# Settings: Concentration 32 ug.mL-1;; ASSAY_TEST Inhibition of Bacterial Growth; detection method Absorption (OD600); MEDIA CAMHB; plate type 384well; NBS; CORNING #3640; time 18 hr
row,SMILES,Inhibition [%]
1,COc1ccc(-c2cc3c4nnc(SCC(=O)Nc5ccccc5Cl)n4ccn3n2)cc1,-12.96
2,CCOc1ccc(NC(=O)Cn2nc3c(SCc4ccc(Cl)cc4)nccn3c2=O)cc1,-1.92
3,COc1ccc(CN(c2cc(C)cc(C)c2)S(=O)(=O)c2cccn3c(C)nnc23)cc1,-21.45
4,O=C(Cn1nc2c(SCc3ccc(Cl)cc3)nccn2c1=O)Nc1ccccc1F,4.88
5,CCCCc1ccc(NC(=O)Cn2nc3ccc(-c4ccc(C)c(C)c4)nn3c2=O)cc1,7.91
6,C=Cc1ccc(CN(c2ccc(F)cc2)S(=O)(=O)c2ccc3nnc(C)n3c2)cc1,-1.19
7,CCC(C)NC(=O)Cn1nc2n(CCC(=O)NC3CCCCC3)c(=O)c3ccccc3n2c1=O (centres undefined),-5.52
8,Cc1ccc(-n2ccn3c(=O)n(Cc4ccccc4Cl)nc3c2=O)cc1C,0.51
9,COc1ccc(NC(=O)Cn2nc3nc(Nc4ccc(F)cc4)ccn3c2=O)cc1Cl,5.78
10,Cc1ccccc1Cn1nc2c(=O)n(-c3ccc(Br)cc3)ccn2c1=O,4.33
11,COc1ccc(NC(=O)Cn2nc3ccc(SC4CCCCC4)nn3c2=O)cc1OC,3.6
12,Cc1cc(C)c(NC(=O)Cn2nc3c(SCc4ccc(Cl)cc4)nccn3c2=O)c(C)c1,3.14
13,CCc1cccc(NC(=O)Cn2nc3ccc(SC4CCCCC4)nn3c2=O)c1,13.65
14,Cc1nnc2ccc(S(=O)(=O)N(Cc3cccc(F)c3)c3cc(F)cc(F)c3)cn12,9.82
15,CCOc1ccc(-n2ccn3c(SCC(=O)Nc4cc(OC)cc(OC)c4)nnc3c2=O)cc1,7.49
16,O=C(Cn1nc2c(N3CCOCC3)nccn2c1=O)Nc1cc(C(F)(F)F)ccc1Cl,6.98
17,O=C(Cn1nc2c(Sc3cccc(F)c3)nccn2c1=O)Nc1ccc(Br)cc1,3
18,Cc1cc(C)cc(NC(=O)Cn2nc3c4cc(-c5ccc(Cl)cc5)nn4ccn3c2=O)c1,2.02
19,Cc1ccc(C)c(Cn2nc3n(CCC(C)C)c(=O)c4sccc4n3c2=O)c1,8.96
20,CCc1cccc(C)c1NC(=O)CSc1nnc2ccc(C(=O)Nc3cccc(F)c3)cn12,1.86

row,SMILES,Inhibition [%]
1,CCOc1ccc(NC(=O)Cn2nc3c(Oc4ccc(C)cc4)nccn3c2=O)cc1,5.72
2,CC(C)Cn1c(=O)c2sccc2n2c(=O)n(CC(=O)N3CCC(Cc4ccccc4)CC3)nc12,-13.33
3,COc1ccc(-c2cc3c4nn(CC(=O)NCc5ccc(Cl)cc5)c(=O)n4ccn3n2)cc1,12.72
4,COc1ccccc1-n1ccn2c(SCC(=O)Nc3ccc4c(c3)OCO4)nnc2c1=O,7.67
5,O=c1n(Cc2cccc(C(F)(F)F)c2)nc2c(S(=O)(=O)N3CCCC3)cccn12,9.3
6,O=C(Cn1nc2ccc(Sc3ccccc3)nn2c1=O)Nc1ccc(F)c(Cl)c1,8.3
7,O=C(Cn1nc2c(SC3CCCCC3)nccn2c1=O)NCc1ccc(F)cc1,3.45
8,COc1ccc(Cl)cc1NC(=O)Cn1nc2c3cc(-c4ccc(C)cc4)nn3ccn2c1=O,13.21
9,COc1cccc(N(Cc2ccc(F)cc2)S(=O)(=O)c2ccc3nncn3c2)c1,-0.47
10,CCC(C)NC(=O)CSc1nnc2c(=O)n(Cc3ccc(F)cc3)ccn12 (centres undefined),1.4
11,Cc1cccc(C)c1NC(=O)Cn1c(=O)c2nnc(C(C)C)n2c2ccccc21,9.36
12,COC(=O)c1ccc(NC(=O)Cn2nc3c(Oc4ccccc4C)nccn3c2=O)cc1,-13.52
13,COc1ccc(-c2cc3c4nn(CC(=O)Nc5cccc(C)c5)c(=O)n4ccn3n2)cc1,1.22
14,O=C(CSc1nnc2c(=O)n(-c3ccccc3)ccn12)Nc1ccc(Br)cc1F,2.85
15,Cc1c(Cl)cccc1NC(=O)Cn1nc2c(SCc3ccccc3)nccn2c1=O,2.18
16,CC(C)c1nnc2c(SCC(=O)N3CCN(c4ccccc4F)CC3)nc3ccccc3n12,-2.06
17,COc1cccc(Oc2nccn3c(=O)n(CC(=O)Nc4ccc(Br)cc4F)nc23)c1,14.87
18,Cc1cc(C)cc(N(Cc2ccccc2)S(=O)(=O)c2cccn3c(C)nnc23)c1,-1.33
19,CCCNC(=O)CSc1nnc2c(=O)n(-c3ccc(F)cc3)ccn12,-5.35
